Values without a mark were called inactive. Calls of active or inactive are those of the source. Cut-off read from the data, not from the text of the source: active = log2 fold change growth below about -1.8; inactive = the rest.

This assay is described as follows: C. elegans growth inhibition, whole organism, log2 fold change (AID 1259336).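 Note: growth scored by imaging after five days at 20 °C.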 The note with it: anthelmintic screen, stronger effect = lower value.
Turning to `CC(C)(C)C1CCC(CC2=C(O)c3ccccc3C(=O)C2=O)CC1` (stereo not given), the log2 fold change growth is -0.0767.
Next, `OCCc1ccc(Nc2nccc(-c3nnc4ccccn34)n2)cc1`: -0.0214; `C[C@H](c1ccc2c(c1)CCCC2)N(C)c1ncc2c(N)nc(N)nc2n1`: 0.0756; `C[C@]1(COc2ccc(N3CCC(Oc4ccc(OC(F)(F)F)cc4)CC3)cc2)Cn2cc([N+](=O)[O-])nc2O1`: 0.162.
Consider `CC(=O)NC[C@H]1CN(c2ccc(-c3ccc(CO)cc3)c(F)c2)C(=O)O1`, for which the log2 fold change growth is 0.592.
In the case of `CC(C)c1ncc(-c2ccncc2)c(C2CCC(CNC(=O)c3cccnc3)CC2)n1` (stereo not given) it was -0.0296; in that of `C[C@H]1COC2(CCN(c3nc(=O)c4cc(C(F)(F)F)cc([N+](=O)[O-])c4s3)CC2)O1`, -0.284.
Next, `CC(=O)NC[C@H]1CN(c2ccc(-c3ccc(CNCc4cn[nH]n4)cc3)c(F)c2)C(=O)O1`: 0.387.
In the case of `Cc1nc2ccccn2c1C(=O)NCc1ccc(Cl)cc1` it was 0.244; in that of `O=C(Nc1ccc(F)c(-c2nc3ncc(-c4ccccc4)cc3[nH]2)c1)N1CCCC1`, -5.81 (active); in that of `COc1ccc(C2=NN(C3CCCCCC3)C(=O)[C@@H]3CC=CC[C@H]23)cc1OCCCCOc1ccc(-c2nn[nH]n2)cc1`, -0.0946.
`Nc1nc(N)c2c3c(sc2n1)CN(Cc1ccccc1)CC3`: the log2 fold change growth was 0.456.
For the compound `c1csc(-c2cnc3sc(NCC4CCOCC4)nn23)c1`, the log2 fold change growth is -0.257.
With `C[C@H](C(N)=O)N1CCCC[C@H]1c1ccc(OCc2cccc(F)c2)cc1`, the log2 fold change growth is -0.0659.
Next, `CCCn1nnc(NC(=O)COc2ccc(C3CCCCC3)cc2)n1`: 0.0714; `COc1cc(N[C@@H](C)CCCN)c2ncccc2c1`: -0.0147; `Cc1ccc(C(=O)Nc2ccc(S(=O)(=O)O)c3cc(S(=O)(=O)O)cc(S(=O)(=O)O)c23)cc1NC(=O)c1cccc(NC(=O)Nc2cccc(C(=O)Nc3cc(C(=O)Nc4ccc(S(=O)(=O)O)c5cc(S(=O)(=O)O)cc(S(=O)(=O)O)c45)ccc3C)c2)c1`: 0.211.
In the case of `COc1ccc(N(CCc2cccc(C)n2)C(C)=O)cc1` it was 0.0749; in that of `Cc1nn(C)cc1[C@H](C)Nc1nncc(-c2ccc(C(F)(F)F)cc2)n1`, 0.429.
`Cc1cccc(NC(=O)c2cc(S(=O)(=O)N(C)c3ccc(F)cc3)ccc2Cl)n1`: the log2 fold change growth was -0.21.
Regarding `c1coc(CNc2nc(N3CCCCC3)nc3ccccc23)c1`, the log2 fold change growth was -0.141.
Next, `C[C@@H]1[C@H](O)[C@@H](C)C=CC=CC=CC=CC=CC=CC=C[C@H](O[C@@H]2O[C@H](C)[C@@H](O)[C@H](N)[C@@H]2O)C[C@@H]2O[C@](O)(C[C@@H](O)C[C@@H](O)[C@H](O)CC[C@H](O)C[C@@H](O)CC(=O)O[C@H]1C)C[C@H](O)[C@H]2C(=O)O`: 0.0153; `Cc1ccc(-c2cc(C(=O)Nc3cccnc3)c3cc(Br)ccc3n2)cc1`: -0.0922.
Next, `O=C(c1ccc(NCCO)cc1)C1C[C@H]1c1ccc(Cl)cc1` (stereo not given in full): -0.319.
For `Nc1nccc2ccc(Oc3ccncc3)cc12`, the log2 fold change growth was 0.145.
